We go through 108 sequences from PubChem BioAssay AID1508600 (Functional Genomics Laboratory (NCATS/FGL), 2020).

In all, about 53,000 sequences went through this assay and about 3,700 (7%) were called active.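 How the source made its calls: active means gene knockdowns whose robust z-score for IL-1 alpha signal is at least 2 or at most -2, so actives lie on both sides; inactive means the rest.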 The full list was thinned out, with actives kept by preference.

The nature of the assay: Components of the Cytosolic LPS Sensing Pathway: Gene Identification via Genome-wide siRNA Screen.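 Further: robust z of the log signal after scaling to non-targeting control siRNA wells of the plate.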 As to conditions: RAW264.7 macrophages, IL-1a HTRF, actives lie on both sides, screened at 100 nM (by protocol), cells primed 5 h with Pam3CSK4 first. An outline of the steps:
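Knockdown: 100 nM siRNA, 48h, RAW264.7. Stimulation: Pam3CSK4 5 h, then LipidA via TransIT-TKO 24 h. Output: supernatant IL-1a HTRF, negative-control-normalized, log robust z-score; viability by CellTiter-Glo.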
As to GGAGAAUGAGAUCAACCUGTT against Pah, the z-score was 0.618 (inactive).

Consider GGAAGCAGGGCAGCUUAUUTT against Hbq1a, for which the z-score is -2.22 (active). For GGAGAAGAAUUCUUACAGGTT against Fbxo16 the value was 0.468 (inactive); for GGUUUUGAGAAGAUAACUCTT against Zfp236, 0.67 (inactive); for GCACUGGAAAAUUUCUAAUTT against Vmn2r7, -0.0531 (inactive). For CCAUUUGACAAGACUGCCATT against Ppp6r1 the value was 0.921 (inactive); for GGCCUUCACGUCUGGAAAUTT against Cnot10, -0.163 (inactive). For CGGUGGAAUUCGUUAGAAGTT against Ireb2 the value was -0.183 (inactive). Turning to GGCGGUCAAGGGAAAAACATT against Tcf7, the z-score was 2.19 (active). In the case of GGACUCUGGACCUUAUGCUTT against Tmem202 it was -0.921 (inactive); in that of “CGAUUACUUGGAAAACCAATT against Ifne”, -1.21 (inactive). For GCACUACCUGUAUUAAACUTT against Efhd2 the value was -0.652 (inactive); for GGUGGAAGAUGAGAAAGAGTT against Tmem139, -1.21 (inactive). Regarding GCUAGAGACGAGAAGAUGATT against Ano10, the z-score is -2.47 (active). In the case of GGUCUACCAUGACACACGUTT against Prrg2 it was 0.519 (inactive); in that of GGCCUGGAGGACUUUAUAATT against Cyp2a4, -1.13 (inactive); in that of GGCAGAUCUAUUUAUGGUATT against Ccer1, 0.229 (inactive). In the case of GGGUCUUUGUACAGAUUGCTT against Olfr275 it was 0.0844 (inactive); in that of “AAGGUCGUUUACAUGAACATT against Fbxw20”, 1.19 (inactive); in that of GGAAGGUGGAGAAAAUCCGTT against Hhipl2, 0.585 (inactive). In the case of CCCGUUGCUUUAGAGCUCUTT against Dph2, the z-score was 0.912 (inactive). For the sequence GUUCCCGUUCUACGAGAAGTT against Foxl2, the z-score was 1.22 (inactive). For GGAAAUCCAUCGUUAUUCUTT against Abca8a the value was 2.08 (active). For GCCAUUAAAGGUAACACUGTT against Tmbim7 the value was 0.0423 (inactive). Turning to GGGAAGGAAUAUGAUGGGCTT against Sik3, the z-score is -0.704 (inactive). In the case of GGGAAGAAAAUGAAAGGUUTT against Cdk5rap2 it was -1.14 (inactive); in that of GGCAGUCUCAGGUUAUCUCTT against Zfp445, 0.406 (inactive); in that of GCAUUCAUCAGGGUUGAUUTT against Wdr20, -2.43 (active). Consider GGAGGUAAAGAUCAUGUCATT against Ddr1, for which the z-score was -1.39 (inactive). Consider GCAAACUGUCCUAUCUUGGTT against Cacna1d, for which the z-score was 0.84 (inactive). In the case of GGAAAUAGAAGACCAGUUUTT against Srsf3 it was -1.43 (inactive); in that of GGAAGAGGAAAUCACCACATT against Clec11a, -2.16 (active); in that of GAAGCACAACCUCGGCUUUTT against AY074887, 0.448 (inactive). In the case of GGAGCAUGAGGAUUACUGUTT against Trafd1 it was 0.731 (inactive).

GGAAGAGAGCCUCUGCCAATT against Ccnb2: the z-score is 2.28 (active). In the case of GGGAAACAUCUUCCUAUCCTT against Serpina12 it was -0.958 (inactive); in that of GGAUCAAGACAAAAAACUUTT against Arhgap17, -0.17 (inactive).

CCAUGGGCCUACCAAACAGTT against Celf2: the z-score is -1.86 (inactive). For GAGGGUGUGCAUUCUUCUATT against Olfr1242 the value was -0.766 (inactive).

For the sequence GGAGAUUGGCAUAGAGAAGTT against Myo5b, the z-score was 0.437 (inactive). In the case of GGCCCAACAUAUAUCAAAUTT against Adck2, the z-score is 1.38 (inactive). In the case of GGGAUCUUACAUGCCACCATT against Olfr1231 it was -0.000779 (inactive); in that of GGAAGCCUAGUUUUUUUAATT against Csnk2a1, 2.89 (active); in that of CCUACUCUGGUAAAACCUUTT against Immp1l, -0.365 (inactive). For GCACCUCUGACAAGGUUCUTT against Plin1 the value was 2.65 (active); for GCUAAACUCGCUCAAUCUGTT against Cd14, 0.537 (inactive); for CGAUCGAAUCCUUAAGUACTT against Ttll1, -0.0193 (inactive).

Regarding CCUGCAUGCCUAUGUGCGUTT against Ace, the z-score was 2.89 (active). Turning to GGAUGCUGACAACAUAUACTT against Plk3, the z-score is -0.726 (inactive). For GGUCAAAGUGAUUGUGUGUTT against Cdh16 the value was 0.555 (inactive); for GGGACAACACUCUUUUACUTT against Nab2, 0.696 (inactive); for GGUAAUCGUGUAUUCAUAUTT against Dph5, -0.327 (inactive).

Consider CGAAGGAGUCAAAACUGGGTT against Klk1b8, for which the z-score was -1.79 (inactive). For GGUACCUCUACACAGAUGATT against Fgf21 the value was 0.0136 (inactive); for GGGUUAGCCAGAGCUCUAATT against N4bp2l1, 3.03 (active); for “GGACAUCAUUACAAAGAUGTT against Rgs6”, -0.608 (inactive). For GGCAAAAAGAUAGGAGCUGTT against Txn1 the value was 0.57 (inactive); for AUAAGGAUGUCCAUCUUGCTT against Olfr884, -1.17 (inactive).

Take CGUGGUUGUACAUAUUUGUTT against Trip10: the z-score was 0.39 (inactive). As to GGACCUGGAUCUAUCCUACTT against Lrfn1, the z-score was -0.969 (inactive). For GCAUCAAUUCCCAAACCUUTT against Selenov the value was -0.0263 (inactive). In the case of CCCUCAAUGGCCUCAAACUTT against Elavl3 it was -1.29 (inactive). For GGUUCCAUAGCAGACAAAATT against Mrpl24 the value was 0.513 (inactive); for GGACAAGAGAACAACUAGUTT against Mrtfb, 0.0162 (inactive); for GCAGAAGCGUGGCAUUGUATT against Ins2, 0.5 (inactive). As for GCUGCUAUGAGAGAGUUUUTT against Serpind1, the z-score is 2.18 (active). In the case of GGGACAACGCACUCCAACATT against 1810024B03Rik, the z-score is 0.904 (inactive). In the case of GGACAAGGAUAGUAGUAAGTT against Parp1 it was -0.122 (inactive); in that of GGACAACAUGAACUGUCAGTT against Snrpd3, -2.74 (active). For CCACUACAACAACACUUAUTT against Keg1, the z-score is 0.84 (inactive).

Take GGAGAUGAUUGACCGGCUATT against Epc1: the z-score is -1.03 (inactive). In the case of GGUUAUGUCGCUAAGGAAATT against Tmem50a it was -0.392 (inactive); in that of CCAUUGAGGUAAUGUUUGATT against Rmnd1, 0.978 (inactive); in that of GGGAAAAAUGGUCAGAUUATT against Colgalt2, -1.08 (inactive). For the sequence CCCUCAGAUCUUUCAGUCUTT against Btbd16, the z-score was -1.01 (inactive).

GGAAGAACUUGUCUCUUUUTT against Tmtc2: the z-score is 0.501 (inactive). For GCGCAAUAAGAUCUUCAUGTT against Ddx55 the value was 0.454 (inactive); for CCUAAUACCUUCAGUGUUCTT against Ptcd3, 0.865 (inactive).

For the sequence GGAGAGCUAGCCUUAAUAATT against Bspry, the z-score is 4.21 (active). In the case of GGCACUACCACAAGUAUAGTT against 1700073E17Rik it was 0.0893 (inactive); in that of GAGGGAUAUGUGAAGCCUCTT against Mospd3, -0.806 (inactive). As to CUCAGAUAUUCUUUUCCCATT against Olfr142, the z-score is -1.25 (inactive). For GGAUAACCUUGAGUAGGUGTT against Olfr906 the value was 0.484 (inactive); for GCCUGCUUUGGAAAAAUCATT against Akr1c12, 0.209 (inactive). For GGAUAAAAAUCACCCACUGTT against Vwa8 the value was 0.21 (inactive); for GGUGCAGUUUCUCCUCUUUTT against Pla1a, 2.09 (active). For GCUGGUACAGCGUAUACCATT against Cep170b the value was -1.03 (inactive); for GCUUCAAUGAGGAGUAUCUTT against Smpdl3b, -0.617 (inactive); for CCUCUCCAGUGUCGACAUUTT against Olfr51, 0.347 (inactive). As to GCACAUUGUCUAGUAGUAATT against Zfp280d, the z-score is -0.622 (inactive). On to GCCUGUCCACAUCACUGUATT against Tmem171, for which the z-score was -0.16 (inactive). For GGAAGAUGCCAUCUUACACTT against Borcs7 the value was 2.5 (active); for GGCGUGAAGAAGUUUGAUGTT against Pklr, -0.431 (inactive); for GGCUGAAGGAGCAAUCAAATT against L3mbtl3, 1.85 (inactive). In the case of UACUACAACCGCACAGUGATT against Tmc6 it was 0.522 (inactive).

Consider GGCUGCUACUUCAGACAGCTT against Pou6f2, for which the z-score is -0.163 (inactive). In the case of GGCCCAGGUGGAUAGUUAUTT against Cep120 it was 2.03 (active); in that of GGUAUGAUGAAAAUACACATT against Mmp1a, 2.56 (active). As for CCGUUACCUUUUAAGCCUGTT against Socs6, the z-score was -1.2 (inactive). For GGGAUGCAUCAAAAUACAATT against Pdk3 the value was 4.82 (active); for GGUGUCUGACUUUAAGAAGTT against Foxred1, -0.247 (inactive); for GCCACGAGUUCUUUGAAGCTT against Ubxn6, -0.15 (inactive). For GGAACUCCUGGAGCAGAACTT against Tbc1d10b the value was -2.52 (active); for “GGCCAAUUCCAGUGAGAUGTT against Lgsn”, -0.0795 (inactive); for UUCAUUCAUAUGGACAGUUTT against Psg19, 1.73 (inactive).

For GGGCAGCAGCAAUUUCUGUTT against Ahcyl1, the z-score was 1.39 (inactive).

As to UUGAACAGUGGAACAAUGATT against Fbxo27, the z-score was 2.59 (active). For CCGUAUAAACAUUUAUGAGTT against Bmp4 the value was -0.295 (inactive).
